# Assay outcomes as filed in PubChem BioAssay.
# Sm TGR block: S. mansoni TGR enzyme inhibition; Q962Y6; purified TGR, DTNB reduction, TNB absorbance 405 nm; Potency, µM (top dose mostly 114 µM), inactives show top-dose activity change, negative = inhibition, most hits filed as inhibitors; 360,000 tested, 3% active; AID 485364; note: nearly all actives have a fitted effect of over 60% in size
#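 First, TGR (20 nM dispensed) and NADPH were mixed with compound. Second, a 15 min room-temperature incubation followed. Third, further NADPH and then DTNB were added to start the reaction. Finally, TNB absorbance was monitored kinetically.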
# FBPA Giardia inh: Giardia lamblia aldolase inhibition; A8B2U2; purified Giardia FBPA; Potency, µM (doses to about 59.6 µM), inactives show top-dose activity, negative = inhibition, usual class: inhibitors; 290,000 tested, 0.71% active; AID 2451; note: nearly all actives have a fitted effect of over 55% in size
#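 40 nM FBPA preincubated 10 min at RT with compound (up to 57.5 uM final), then substrate plus GAPDH/TPI/NAD/arsenate coupling and diaphorase/resazurin added. Fluorescence read after 20 min at RT, 525/598 nm.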
# AmpC detergent: inhibitors of E. coli AmpC beta-lactamase with detergent; AmpC hydrolysis of nitrocefin, absorbance 480 nm, 0.01% Triton; Potency, µM (series often up to 114 µM), without a hit: top-dose activity change, negative = inhibition, most hits filed as inhibitors; 370,000 tested, 0.041% active;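 note: 0% = no-compound wells and -100% = no-enzyme wells; nearly all actives have a fitted effect of over 25% in size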
# Target sequence (P00811 whole entry, looked up): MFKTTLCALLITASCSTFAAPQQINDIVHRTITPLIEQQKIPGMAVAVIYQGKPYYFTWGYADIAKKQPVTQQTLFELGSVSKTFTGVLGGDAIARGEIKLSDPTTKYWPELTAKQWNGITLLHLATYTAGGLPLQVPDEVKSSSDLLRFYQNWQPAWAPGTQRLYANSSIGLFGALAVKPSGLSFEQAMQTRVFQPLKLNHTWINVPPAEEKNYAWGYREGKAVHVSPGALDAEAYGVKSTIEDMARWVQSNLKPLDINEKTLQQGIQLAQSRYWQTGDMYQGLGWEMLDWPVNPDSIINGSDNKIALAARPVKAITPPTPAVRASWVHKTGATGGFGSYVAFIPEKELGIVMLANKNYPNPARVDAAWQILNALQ
#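 AmpC (5.3 nM in the dispensed reagent) in 20 mM phosphate pH 7.0 with 0.01% (detergent screen) or 0.0001% Triton X-100 was preincubated with compounds for 15 min at room temperature. Nitrocefin was then added from an 800 uM solution, and hydrolysis was followed at 480 nm.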
# AmpC inh no detg: inhibitors of E. coli AmpC beta-lactamase without detergent; Potency, µM (top dose mostly 57.1 µM), for inactives: at the highest dose activity change, negative = inhibition, most hits filed as inhibitors; AmpC nitrocefin hydrolysis, absorbance 480 nm, 0.0001% Triton; 330,000 tested, 0.52% active;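 note: plate controls were no compound for no effect and no enzyme for full effect; nearly all actives have a fitted effect of over 20% in size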
#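 20 mM phosphate pH 7.0 + 0.01% (detergent screen) or 0.0001% Triton X-100; 5.3 nM AmpC reagent; cpd preinc 15 min RT; nitrocefin (800 uM stock) to start; A480 q20 s × 4 min; Activity was normalised to no-enzyme and no-compound control wells.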
# Numbers without * were called inactive; ? = inconclusive; nt = no result given; ! = a repeat was not active; [ ] = another dose, or the depositor's remark. Sampled rows, rich in hits. Any-hit rate of the full collection: about 3.6%. Calls come from the whole dose curve; as a rule, active = well fitted curve in the direction sought with a large enough effect; inconclusive = small, poorly fitted or top-dose-only effect, or another doubt; inactive = no such curve, though single readings can be large; an effect the other way counts as inactive or inconclusive. Unless noted, % is set by controls: 0 for no effect and ±100 for the full control effect; potency is the fitted concentration of half-maximal effect.
SMILES,Sm TGR block,FBPA Giardia inh,AmpC detergent,AmpC inh no detg
COC(=O)CCCC1=CC2=C(c3ccccc3)C(=O)C(C)(OC(=O)C3CCCC3)C(=O)C2=CN1CC(C)C (stereo not given),-3%,?,2%,148%
CCc1cccc2c(C(=O)COC(=O)c3ccc(O)cc3)c[nH]c12,-10%,3%,-11%,28µM*
CCOC(=O)C1(CCOC)CCN(Cc2ccncc2)CC1,-2%,-8%,2%,8%
O=S(=O)(c1ccc(-c2csc(Nc3ccc(F)cc3)n2)cc1)N1CCCC1,-17%,11%,-3%,8.9µM*
Cc1ccc(Oc2ccc(-c3nnc(-c4ccccc4)o3)cc2[N+](=O)[O-])cc1C,-13%,7%,-15%,-25%
COc1ccccc1N1C(=O)C(Cl)=C(Nc2ccccc2O)C1=O,8.9µM*,-21%,4%,-50%
Cc1ccc(S(=O)(=O)N2CCOCC2)cc1NC(=O)CNC(C)c1ccccc1 (stereo not given),nt,nt,nt,27%
CCC(=O)NCCCCCCCCCNC(=O)CC,-4%,4%,0%,-14%
Clc1cccc(Cl)c1CON/C=N/c1ncnc2sccc12,3%,-3%,1%,1.1µM*
Cc1cc(O)cc2c1C(=O)/C(=C/c1ccco1)O2,32µM*,-2%,10%,-44%
Cc1ccc[n+](CC(=O)Nc2cccc([N+](=O)[O-])c2)c1,nt,1%,-9%,-1%
CCOc1ccc(CC2C(=O)NC(=O)N(c3ccc(CC)cc3)C2=O)cc1 (stereo not given),-25%,7%,3%,-13%
Nc1nonc1C(=O)N/N=C/c1ccc([N+](=O)[O-])o1,20µM*,?,7%,-21%
O=C(O)Cc1nc(-c2cccnc2)sc1-c1ccc(Br)cc1,11µM*,4%,6%,-42%
Cc1ccnc(NC(c2cccnc2)c2ccc3cccnc3c2O)c1 (stereo not given),nt,-10%,1%,2%
CCN(CC)CCN1C(=O)C(=O)/C(=C(/O)c2c(C)[nH]c(C(=O)OC)c2C)C1c1ccc(C)o1 (stereo not given),20µM*,-28%,3%,2%
Cc1oc(S(=O)(=O)N2CCCCC2)cc1NC(=O)Nc1ccc(F)cc1,10µM*,-3%,-3%,-44%
CN(C)C(=O)CCSc1nnc(-c2ccncc2)o1,-20%,9%,-12%,-15%
Cc1ccc(C)c2[nH]c(=O)c(CN(CCN3CCOCC3)Cc3nnnn3CC3CCCO3)cc12 (stereo not given),20µM*,-18%,-9%,54%
COc1ccc(N/C=C2/CCCCC2=O)cc1,40µM*,14%,-8%,26%
O=C(COC(=O)CNC(=O)c1ccccc1)Nc1ccc(F)c([N+](=O)[O-])c1,0%,-2%,?,-22%[11.4 µM]
O=C(/C=C/C=C/c1ccccc1)c1ccco1,10µM*,-1%,-9%,-29%
Cc1cccc(OCC(=O)Nc2ccc(OCc3cc(=O)n4cc(C)ccc4n3)cc2)c1,4%,nt,15%,nt
Fc1ccc(NC(=S)Nc2cccc3ccccc23)cc1,-2%,?,?,-25%
CC(C)(C)NS(=O)(=O)c1ccc(/C=C/C(=O)O)cc1,-3%,11%,?,-15%
SMILES,Sm TGR block,FBPA Giardia inh,AmpC detergent,AmpC inh no detg
Cc1oc2c(c1C(=O)c1ccccc1)C(=O)C(=O)c1ccccc1-2,?,1.1µM*,4%,-55%
COC(=O)CCC(=O)OC1(C)C(=O)C2=CN(CCCCO)C(c3ccc(OC)cc3)=CC2=C(Br)C1=O (stereo not given),45µM*,5µM*,-16%,168%
Cn1c(C(=O)NCCCN2CCCCCC2)cc2c(=O)n(C)c3ccccc3c21,?,-6%,?,11µM*
CCOc1ccc(CNC(=O)CSc2c3c(nc4cc(Cl)ccc24)CCCC3)cc1,19%,nt,4%,nt
Cc1ccc(C(=O)/C=C/N(C)C)o1,0%,-1%,-4%,-10%
O=[N+]([O-])c1ccccc1NCc1c(O)ccc2ccccc12,1.8µM*,?,-8%,-46%
CCOc1ccc(S(=O)(=O)NC(Cc2cnc[nH]2)C(=O)O)cc1 (stereo not given),0%,-18%,-7%,-10%
O=C(N/N=C/c1ccc([N+](=O)[O-])o1)c1ccncc1,?,?,7%,-10%
COc1ccc(C(=O)c2nc3ccccc3n2C(C)C)cc1,32µM*,-22%,1%,50%
CCOC(=O)C1(CCc2ccccc2)CCN(C(=O)CN2C(=O)CSC2=O)CC1,-5%,1%,-4%,76%
C/C(=N/NC(=O)CNC(=O)c1ccccn1)c1cccc([N+](=O)[O-])c1,20µM*,-7%,-8%,-24%
O=C(CC1C[C@H](C(=O)N2CCOCC2)[C@@]2(CCC3CCCC3)c3[nH]c4ccccc4c3CCN2C1=O)NCC12CC3CC(CC(C3)C1)C2 (stereo not given in full),nt,nt,nt,-14%
CC(=O)N(CCC(c1ccco1)C(C)C)Cc1ccc(OC(C)C)cc1 (stereo not given),?,4%,4%,129%
Oc1ccc(/C=N/Nc2ccc3ccccc3c2)c(O)c1,45µM*,-17%,-10%,-45%
COc1cc2[nH]c(C(=O)NCc3ccccc3)cc2c(OC)c1OC,-15%,-1%,-13%,-10%
O=[N+]([O-])c1ccccc1-c1ccc(/C=N/n2cnnc2)o1,-7%,-13%,-10%,72%
O=C(N/N=C\c1ccc([N+](=O)[O-])o1)c1cncc(Br)c1,35µM*,?,1%,0%
Cc1ccc(C(=O)/C=C/c2cc(Br)cc(Br)c2O)o1,1.6µM*,5%,5%,-28%
Cc1ccc(C)c(N2CCN(C(=O)c3csc4ccccc34)CC2)c1,-2%,29%,?,-16%
Cc1ccc(S(=O)(=O)N2CCOCC2)cc1NC(=O)COC(=O)/C=C/c1ccco1,nt,nt,nt,-10%
Cc1nc2ccccc2c(=O)n1NC(=O)c1ccco1,-7%,3%,-4%,-23%
CC1=C(C(=O)Nc2cccc(C(=O)NC(C)c3ccccc3)c2)SCCO1 (stereo not given),-20%,7%,-16%,-25%
CNC(=O)c1c(NC(=O)C(C)C)sc2c1CCC2,45µM*,-7%,-8%,7%
Cc1cc(Cl)ccc1NC(=O)CSc1nnc(-c2ccncc2)n1Cc1ccco1,45µM*,5%,-2%,79%
Cc1ccc(Cl)cc1N1CCN(S(=O)(=O)c2ccc3c(c2)NC(=O)C(C)C(=O)N3)CC1 (stereo not given),79µM*,11%,-5%,11µM*
COC(=O)c1c(NC(=O)CCc2ccc(C)o2)sc(C)c1C,40µM*,-1%,7%,-10%
COC(=O)CCC(=O)OC1(C)C(=O)C2=CN(CCN3CCOCC3)C(c3ccc(OC)cc3)=CC2=C(Br)C1=O (stereo not given),?,0.56µM*,-2%,187%
